Screens from PubChem.
Shown is part of a subset that was picked to be rich in hits.
TTR transcr act: increases transthyretin transcription. 1.3% of 92,000 active. activation, % at 16.7 µM. AID 1117267. SH-SY5Y TTR promoter Gaussia luciferase, luminescence; 100% = recombinant luciferase protein wells;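 active means activation above the mean of all tested compounds plus 3 SD, cut at about 9.5% in these data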;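 further: cells exposed to compounds for one day before reading; 0% = median of all test compound wells on the plate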
The depositor's hits bear a star.

SMILES	TTR transcr act
CCCOc1cc(C)c(S(=O)(=O)N2CCN(C)CC2)cc1C	3
Cc1ccc(C)c(NC(=O)C2CCCN(S(=O)(=O)c3c(C)noc3/C=C/N(C)C)C2)c1 (stereo unspecified)	-2
C#CCOCCOCCOCCNc1nc(N2CCN(C(=O)[C@H](CCC(=O)O)n3cc([C@@H](N)CC(N)=O)nn3)CC2)nc(N2CCN(C(=O)[C@H](CCC(=O)O)n3cc([C@@H](N)CC(N)=O)nn3)CC2)n1	0
CC1(c2cc([N+](=O)[O-])cc([N+](=O)[O-])c2)CC(C)(C)N(C(=O)c2ccccc2)c2ccccc21 (stereo unspecified)	14*
O=C(COC(=O)/C=C/c1cnc2ccccc2n1)NCC(F)(F)F	-2
N/C(=N\OC(=O)c1ccc2c(c1)OCO2)c1cccnc1	1
COC(=O)c1ccc[n+](CC(=O)Nc2ccc(OC(F)F)cc2)c1	7
CCOC(=O)c1ccc(NC(=O)CCNS(=O)(=O)c2ccc3c(c2)oc(=O)n3C)cc1	1
CCOCCn1c(CN2CCN(c3ccccc3)CC2)nc2c1c(=O)n(C)c(=O)n2C	2
CN(C(=O)COC(=O)c1c[nH]c(=O)[nH]c1=O)C1CCCCC1	23.1*
CC(C)CCN1CC(C(=O)NC(C)C)CC1=O (stereo unspecified)	0
CCCCCCC(=O)O	0
C#CCOCCOCCOCCNc1nc(N2CCOCC2)nc(N2CCN(C(=O)[C@H](CC(N)=O)n3cc([C@@H](N)C(C)C)nn3)CC2)n1	-1
Cc1ccc(N2CC(C(=O)Nc3cc(C)on3)CC2=O)c(C)c1 (stereo unspecified)	0
S=c1[nH]nc(-c2ccc3ncccc3c2)n1-c1ccc2c(c1)OCCO2	0
CCOC(=O)c1ccc(NC(=O)CN2C(=O)NC3(CCCCCC3)C2=O)cc1	-1
COC(=O)c1cn(NC(=O)COc2ccc(Cl)cc2)c(=O)c2ccccc12	2
CCCCC(=O)Nc1ccc(NC(=O)CCCC)nc1	0
Cc1ccc(N(CC(=O)NC2CCCCC2C)S(=O)(=O)c2c(C)noc2C)cc1 (stereo unspecified)	0
CC(C)C(=O)Nc1nnc(-c2ccccc2)o1	-1
NC(=O)C(NC(=O)OCc1ccccc1)c1ccccc1 (stereo unspecified)	-2
Cc1nc(C(=O)NNC(=O)c2ccc(Cl)cc2)cs1	-1
CN(CCOc1ccc(-c2ccn(S(=O)(=O)c3c(Cl)cccc3Cl)n2)cc1)c1ccccn1	15.3*
COC(=O)C1=C(C)N(CC(C)C)C(=O)/C1=C\c1cccs1	-1
Oc1ccc(Br)cc1-c1nc2cnccn2c1NC1CCCCC1	1
SMILES	TTR transcr act
CCCCC(=O)NCCNc1nc2c(c(=O)n(C)c(=O)n2C)n1Cc1ccc(F)cc1	13.8*
Cc1cc(N(C)C(=O)c2ccc3c(c2)S(=O)(=O)c2cc(Cl)ccc2C3=O)c(C(F)(F)F)o1	0
CC(Sc1nncn1C)C(=O)NCc1ccc2c(c1)OCO2 (stereo unspecified)	-1
C=CCNC(=O)C1CCN(S(=O)(=O)c2ccccc2)CC1	-1
COc1ccc(CN2CCN(S(=O)(=O)c3ccccc3)CC2)c(OC)c1	2
Cc1nc2c(Br)cc(Br)cc2c(=O)n1-c1ccccc1NC1OCC(O)C(O)C1O (stereo unspecified)	0
S=C(c1nc2ccccc2[nH]1)N1CCOCC1	10.0*
C/C=C\C=C/C(=O)Nc1cccc(C2=NOC3(C2)C[C@H](C(N)=O)N(C(=O)c2ccc(OC)cc2)C3)c1 (stereo partly specified)	16.0*
Nc1c(Br)cc2c([nH]c(=O)c3ccccc32)c1Br	3
Cn1c(O)c(N=NC(=N)N)c2ccccc21	17.3*
COC(=O)c1[nH]c2cccc(OC)c2c1NC(=O)CCN1CCN(c2ccccc2F)CC1	-4
CC(=O)N(Cc1ccco1)C1(C(=O)NC2CCCCC2)CCCCC1	10*
Cc1c(C)n(Cc2ccccc2)c2ncnc(NCCN(C)C)c12	-2
Cc1ccc(S(=O)(=O)N2CCCN(S(=O)(=O)c3ccc(C(F)(F)F)cc3)CC2)cc1	6
CC(C)(C)C(=O)Nc1ccc(-c2cnco2)cc1	6
Cc1ccc(N=C2SC(C(=O)Nc3ccc(OC(F)(F)F)cc3)C(N)=C2C(=O)Nc2c(C)cc(C)cc2C)cc1 (stereo unspecified)	9.8*
Cc1ccsc1C(=O)OCC(=O)N(Cc1ccccc1)C(C)C	2
CCc1nnc(NC(=O)c2c(C)nn(-c3ccccc3)c2Cl)s1	22*
CC(=O)N(C)c1ccc(N=Nc2c(C)[nH]n(C(N)=S)c2=O)cc1	-1
CCC(c1nnc(SCC(=O)Nc2nnc(-c3ccccc3)o2)n1Cc1ccccc1)N(C)C (stereo unspecified)	28.3*
Oc1cccc(C(Nc2nccs2)c2ccc3cccnc3c2O)c1 (stereo unspecified)	-1
CC(=O)c1c(C(C)=O)c(C)n(-c2cccc3cccnc23)c1C	-2
O=C1c2ccccc2C(O)N1c1ccccc1 (stereo unspecified)	0
Cn1c(=O)n(CCC(=O)O)c2ccccc21	-1
CCCCC[C@H]1CN(Cc2ccccc2)C(=O)[C@@H]1CC(=O)NCc1ccccc1	4
SMILES	TTR transcr act
Cn1cc(CCNC(=O)CC2C(=O)NCCN2Cc2cccc(Oc3ccccc3)c2)cn1 (stereo unspecified)	1
COc1cc(C#N)ccc1OCC(=O)NCCC1=CCCCC1	1
CCOc1ccc(NC(=O)C2CCCN(C(=O)NCc3ccccc3)C2)cc1 (stereo unspecified)	11.4*
CCOC(=O)c1[nH]c2ccc(OC)cc2c1NC(=O)CCN1CCSCC1	6
O=C(Nc1ccc2c(c1)OCCO2)C(CCc1ccccc1)N(Cc1ccccc1)Cc1ccccc1 (stereo unspecified)	0
O=C(Nc1ccccc1)c1sc(Cl)nc1-c1ccccc1	0
Cc1ccc(N(CC(=O)NC(C)C)C(=O)CCC(=O)Nc2nccs2)cc1	2
O=C(COc1ccc(S(=O)(=O)N2CCCC2)cc1Cl)NCc1ccc2c(c1)OCO2	13.5*
CCCN1Cc2cccc(C(=O)N3CCN(c4ccc(F)cc4)CC3)c2C1=O	-2
CC(C)CN1C(=O)C[C@]2(C(=O)N(C)c3ccc(NC(=O)C(F)(F)F)cc32)C1c1ccccc1 (stereo partly specified)	-1
CC1CCN(C(=O)COC(=O)c2ccc3c(c2)OCCO3)CC1	0
O=C(c1cc(-c2ccccc2)nn1CC1CC(c2cccnc2)=NO1)N1CCOCC1 (stereo unspecified)	2
C[C@@H]1CN([C@@H](C)CO)C(=O)CCCn2cc(nn2)CO[C@H]1CN(C)S(=O)(=O)c1cccc(C#N)c1	-2
CC(C)[C@@H]1NC(=O)N(c2ccc(Oc3ccccc3)cc2)C1=O	0
COC(=O)c1ccc2cn[nH]c2c1	3
Cc1nn2c(N3CCN(C(=O)c4ccco4)CC3)cc(C(C)(C)C)nc2c1-c1ccccc1	10.1*
CC1CCC(NC(=O)c2ccc3snnc3c2)CC1 (stereo unspecified)	-2
Cc1ccc2c(c1)-n1c(nc3cc(C)ccc3c1=O)C(Cc1ccccc1)NC2=O (stereo unspecified)	-2
CCNC(=O)COC(=O)c1cc(=O)[nH]c2ccccc12	0
CCSc1nnc2c(n1)OC(C)(C)Nc1ccccc1-2	-1
CCOC(=O)c1ccc(NC(=O)Cc2coc3cc4c(cc23)CCC4)cc1	-1
Cn1ccc2c(-c3ccc(F)cc3)cc3c(c21)C1CCC3C1 (stereo unspecified)	1
CCOC(=O)c1ccc(CNC(=O)C(Cc2c[nH]c3ccccc23)NC(C)=O)o1 (stereo unspecified)	0
COc1ccc2[nH]c3c(N4CCc5ccccc5C4)ncnc3c2c1	-6
O=C(COC(=O)CCSc1ccccc1)Nc1ccc(F)cc1Cl	0
